From ChEMBL document CHEMBL1157539, “Thousands of chemical starting points for antimalarial lead identification” (Nature, 2010) come the findings set out here.

A word on the Inhibition: it is how much of the control response was suppressed. A higher Inhibition goes with a response far below the control.

Common to all, as to format: functional
Test [1] relates to Plasmodium falciparum. As to the kind of experiment: GSK_TCMDC: Inhibition of Plasmodium falciparum 3D7 in whole red blood cells, using parasite LDH activity as an index of growth. Test compounds present at 2uM.
The subject of test [2] is Plasmodium falciparum. As to the kind of experiment: GSK_TCMDC: Inhibition of Plasmodium falciparum Dd2 in whole red blood cells, using parasite LDH activity as an index of growth. Test compounds present at 2uM.
Another test deals with HepG2. In words: GSK_TCMDC: Percent inhibition of human HepG2 cell line. Test compounds present at 10uM.

`CNCCNCc1ccc(-c2ccc(-c3nc4cccc(C)c4[nH]3)s2)cc1.O=C(O)C(F)(F)F`: the values for the Inhibition in the test with Plasmodium falciparum [1], with Plasmodium falciparum [2] and with HepG2 were 97%, 26% and 16%, respectively.

Regarding `NS(=O)(=O)c1cccc(-c2ccc3ncc(N4CCOCC4)nc3c2)c1`, the Inhibition in the test with Plasmodium falciparum [1] is 96%; in the test with Plasmodium falciparum [2], 74%; in the test on HepG2, 17%.

Regarding `O=C(COc1ccccc1)Nn1cnc2ccccc21`, the Inhibition is 91% in the test on Plasmodium falciparum [1], 0% in the test with Plasmodium falciparum [2] and 2% with HepG2.

Take `CC[C@H](C)CNC(=O)c1cncc(-c2ccc(CN(C)C3CCN(C)CC3)cc2)c1.O=C(O)C(F)(F)F`: the Inhibition turned out to be 100% in the test with Plasmodium falciparum [1], 97% in the test with Plasmodium falciparum [2] and 0% with HepG2.

Regarding `Fc1ccc(-c2cc(NCCCn3ccnc3)nc(-c3cccnc3)n2)cc1`, the results for the Inhibition in the test on Plasmodium falciparum [1], in the test on Plasmodium falciparum [2] and in the test on HepG2 were 99%, 70% and 11%, respectively.

As for `CCOc1ccc(Nc2ccc3nonc3c2S(=O)(=O)Nc2ccc(OCC)cc2)cc1`, the Inhibition in the test on Plasmodium falciparum [1] was found to be 100%; with Plasmodium falciparum [2] it was 93%; with HepG2 it was 6%.

Regarding `COc1ccc(Cn2ncc3c4c(N)nc(N)nc4ccc32)cc1OC`, the results for the Inhibition in the test with Plasmodium falciparum [1], in the test on Plasmodium falciparum [2] and in the test on HepG2 were 94%, 95% and 68%, respectively.

As to `COc1cc(C)nc2ccc(NC(=O)c3cc([N+](=O)[O-])cc([N+](=O)[O-])c3)cc12.Cl`, the figures for the Inhibition with Plasmodium falciparum [1], in the test with Plasmodium falciparum [2] and with HepG2 were 100%, 94% and 0%, respectively.

As to `Cl.Fc1cccc(COc2ccc(Nc3ncnc4ccc(-c5nnc(C(F)(F)F)o5)cc34)cc2Cl)c1`, the values for the Inhibition in the test on Plasmodium falciparum [1], in the test with Plasmodium falciparum [2] and in the test with HepG2 were 100%, 77% and 14%, respectively.

In the case of `Nc1n[nH]c(-c2ccccc2Nc2ccnc3cc(-c4nccs4)ccc23)n1`, the Inhibition in the test with Plasmodium falciparum [1] turned out to be 100%; with Plasmodium falciparum [2] it was 94%; in the test on HepG2, 98%.

Consider `CC(C)n1ncc2c(C(=O)N3CCCCCC3)cc(-c3ccccc3)nc21`, for which the Inhibition in the test on Plasmodium falciparum [1] was found to be 97%; with Plasmodium falciparum [2] it was 42%; in the test with HepG2, 0%.

For the compound `CCN(CC)CCN(Cc1ccc(-c2ccc(C(F)(F)F)cc2)cc1)C(=O)c1ccc(-c2ccc(NC(=O)OC)cc2C)cc1`, the Inhibition in the test with Plasmodium falciparum [1] is given as 93%; in the test on Plasmodium falciparum [2] it was 42%; with HepG2 it was 66%.

With `O=C(N[C@@H](Cc1ccccc1)C(=O)O)c1cc(-c2ccc(F)cc2)no1.O=C(N[C@@H](Cc1ccccc1)C(=O)O)c1conc1-c1ccc(F)cc1`, the Inhibition in the test on Plasmodium falciparum [1] turned out to be 96%; with Plasmodium falciparum [2] it was 49%; with HepG2, 0%.

As to `CC1CN(c2cnn(C/C=C/c3ccc(NC(=O)c4ccc(Cl)cc4)cc3)c(=O)c2Cl)CC(C)N1.O=C(O)C(F)(F)F` (centres undefined), the Inhibition turned out to be 88% in the test with Plasmodium falciparum [1], 82% in the test on Plasmodium falciparum [2] and 25% with HepG2.

Regarding `CCCc1c(C(=O)Nc2ccc3c(c2)CCN(C2CCC2)CC3)cnn1-c1ccc(Cl)cc1.O=C(O)C(F)(F)F`, the Inhibition in the test with Plasmodium falciparum [1] is reported as 92%; in the test with Plasmodium falciparum [2], 12%; in the test with HepG2 it was 64%.

With `Oc1ccc2[nH]cc(C3CCN(CCC(c4ccccc4)c4ccccc4)CC3)c2c1`, the Inhibition with Plasmodium falciparum [1] is 90%; in the test with Plasmodium falciparum [2], 42%; in the test on HepG2, 27%.

As to `Fc1ccccc1C=NN=c1cc[nH]c2ccc(C(F)(F)F)cc12`, the figures for the Inhibition in the test with Plasmodium falciparum [1], in the test on Plasmodium falciparum [2] and in the test with HepG2 were 100%, 61% and 5%, respectively.

On to `CCC1CN2CCc3c([nH]c4ccccc34)[C@@H]2C[C@@H]1CC1NCCc2cc(OC)c(OC)cc21.Cl` (some centres undefined), for which the Inhibition in the test on Plasmodium falciparum [1] was determined as 100%; with Plasmodium falciparum [2], 67%; in the test with HepG2, 33%.

As for `Cc1cc(C)cc(OCC(O)CN(Cc2cc(Cl)cc(Cl)c2)C(=O)Nc2ccccc2Cl)c1` (centres undefined), the Inhibition in the test with Plasmodium falciparum [1] is on record as 93%; with Plasmodium falciparum [2], 37%; in the test on HepG2, 0%.

Take `CCN(CC)CCN(Cc1ccc(-c2ccc(C(F)(F)F)cc2)cc1)C(=O)Cn1c(CCc2ccc(F)cc2)nc(=O)c2ccccc21.O=C(O)C(O)C(O)C(=O)O`: the Inhibition in the test with Plasmodium falciparum [1] came to 97%; with Plasmodium falciparum [2], 58%; in the test on HepG2, 42%.

On to `Cc1ccccc1CNc1noc(-c2c(F)cccc2Cl)n1`, for which the Inhibition came to 97% in the test on Plasmodium falciparum [1], 90% with Plasmodium falciparum [2] and 14% with HepG2.

As for `Cc1cc(C(=O)CN2C(=O)NC(C)(c3ccc4ccccc4c3)C2=O)c(C)n1Cc1ccco1` (centres undefined), the Inhibition in the test with Plasmodium falciparum [1] is recorded as 97%; in the test with Plasmodium falciparum [2], 71%; in the test on HepG2 it was 12%.

Consider `CCCCc1cc(NCc2ccncc2)nc(Nc2ccccc2)n1`, for which the figures for the Inhibition with Plasmodium falciparum [1], with Plasmodium falciparum [2] and in the test on HepG2 were 96%, 4% and 0%, respectively.

Consider `Cl.N#Cc1ccc2c(c1)CCN(CCC1CCC(NC(=O)c3cc4cccc([N+](=O)[O-])c4[nH]3)CC1)C2` (centres undefined), for which the results for the Inhibition in the test with Plasmodium falciparum [1], in the test on Plasmodium falciparum [2] and with HepG2 were 100%, 28% and 0%, respectively.

For the compound `Cc1ccc(C(=O)Nc2ccc(Nc3ccnc4cc(-c5ccncc5)ccc34)cc2O)cc1`, the Inhibition with Plasmodium falciparum [1] was found to be 97%; in the test on Plasmodium falciparum [2], 100%; in the test with HepG2, 14%.

`CCCCCCN1CCCN(Cc2ccc(C(=O)Nc3ccc(C(C)C)cc3)cc2)CC1.O=C(O)C(F)(F)F`: the Inhibition in the test on Plasmodium falciparum [1] is 93%; in the test with Plasmodium falciparum [2], 50%; with HepG2, 40%.

Take `O=C(O)C(F)(F)F.O=C1OC(c2ccccc2)(c2ccccn2)CN1C1CCN(Cc2cccn2-c2ccc(Cl)cc2)CC1` (centres undefined): the Inhibition in the test on Plasmodium falciparum [1] stood at 99%; with Plasmodium falciparum [2], 98%; in the test with HepG2 it was 21%.

With `CCCN(CCC)C(=O)c1cc(C(=O)N[C@@H](Cc2ccccc2)[C@H](O)CNC2CC2)cc(N2CCCCS2(=O)=O)c1`, the Inhibition turned out to be 100% with Plasmodium falciparum [1], 98% in the test on Plasmodium falciparum [2] and 0% in the test with HepG2.
